Consider 39 compounds from PubChem BioAssay (Tox21).

Results filed as inconclusive are left out. Calls of active or inactive are those of the source. The call rests on the fitted dose curve; in most records, active means well fitted curve in the direction sought with a large enough effect in the repeat runs; inconclusive means weak or mixed curves; inactive means no such curve, though single readings can be large; an effect the other way counts as inactive or inconclusive.
On the % scale 0 is the no-effect control and ±100 the full control effect.

One test in a line: qHTS assay to identify small molecule agonists of the RXR signaling pathway - cell viability counter screen (AID 1159529).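 Further: HEK 293T cells carrying an RXR-alpha UAS beta-lactamase reporter; nearly all actives have a fitted effect of over 50% in size.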 As to conditions: RXR-alpha-bla HEK293T viability, CellTiter-Glo, 16 h; series mostly up to 76.8 µM; activity change, negative = cytotoxicity: at the top concentration. Put shortly:
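Steps: seed RXR-alpha-UAS-bla HEK 293T cells in assay medium containing 2% charcoal-stripped FBS; incubate 5 hr; add compounds in DMSO; incubate 16 hr at 37 C; after the bla read, add CellTiter-Glo and read luminescence at 30 min.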
As to `Oc1ccc(Oc2ccccc2)cc1`, the “activity change, negative = cytotoxicity” value is -10.1% (inactive).

In the case of `CCCCCCCCCCCCCCCCCCCl`, the activity change, negative = cytotoxicity is 3.39% [at 6.97 µM] (inactive).

As for `CC(=O)Oc1cccc2c1C(=O)c1c(OC(C)=O)cc(C(=O)O)cc1C2=O`, the “activity change, negative = cytotoxicity” value is 1.34% [at 35.3 µM] (inactive).

As to `O=[N+]([O-])c1cccc(I)c1`, the “activity change, negative = cytotoxicity” value was 0.781% (inactive).

In the case of `CCCc1ccc(OC)cc1`, the “activity change, negative = cytotoxicity” value is 6.78% (inactive).

As to `O=C1c2ccccc2C(=O)c2c1ccc(O)c2O`, the “activity change, negative = cytotoxicity” value is 2.89% [at 35.3 µM] (inactive).

Regarding `CCC(C)C1N=C(C)C(C)S1` (stereo not drawn), the “activity change, negative = cytotoxicity” value was -4.98% (inactive).

With `C/C(=C(\CCO)SS/C(CCO)=C(\C)N(C=O)Cc1cnc(C)nc1N)N(C=O)Cc1cnc(C)nc1N`, the “activity change, negative = cytotoxicity” value was 3.56% [at 35.3 µM] (inactive).

Consider `CC(C)(Cc1c[nH]c2ccccc12)NCC(O)COc1ccccc1C#N` (stereo not drawn), for which the “activity change, negative = cytotoxicity” value was -22.3% [at 35.3 µM] (inactive).

With `Clc1ccccc1-c1nc(-c2ccncc2)no1`, the “activity change, negative = cytotoxicity” value is -11.7% [at 35.3 µM] (inactive).

For the compound `CCCCCCCCS`, the “activity change, negative = cytotoxicity” value is -1.2% (inactive).

`CC(C)NC(=O)c1ccccc1N`: the “activity change, negative = cytotoxicity” value was 0.732% (inactive).

Consider `O=[N+]([O-])c1ccccc1CCO`, for which the “activity change, negative = cytotoxicity” value was -1.95% (inactive).

Consider `Cc1c(N=C=O)cccc1N=C=O`, for which the “activity change, negative = cytotoxicity” value was 14.7% (inactive).

For `CC(C)(C)N`, the “activity change, negative = cytotoxicity” value was 9.65% (inactive).

In the case of `O=C(c1ccc(Cl)cc1)c1ccc(Cl)cc1`, the “activity change, negative = cytotoxicity” value is -8% (inactive).

Turning to `CC(C(=O)O)c1ccc(/C=C2\CCCCC2=O)cc1` (stereo not drawn), the “activity change, negative = cytotoxicity” value was 0.138% [at 35.3 µM] (inactive).

In the case of `CCC(C)CCCC(C)(C)O` (stereo not drawn), the “activity change, negative = cytotoxicity” value is 16.2% (inactive).

In the case of `COc1ccc(/C=C/S(=O)(=O)NC(=O)c2ccc(C)cc2Cl)cc1`, the “activity change, negative = cytotoxicity” value was -9.43% (inactive).

Regarding `Nc1ncnc2c1ncn2[C@@H]1O[C@H](CO)[C@@H](O)[C@H]1O`, the “activity change, negative = cytotoxicity” value is 15.2% [at 35.3 µM] (inactive).

For the compound `CCC(C(=O)O)c1ccc(N2Cc3ccccc3C2=O)cc1` (stereo not drawn), the “activity change, negative = cytotoxicity” value is -6.14% [at 35.3 µM] (inactive).

As for `CCCC(=O)OCc1ccccc1`, the “activity change, negative = cytotoxicity” value is -2.12% (inactive).

Regarding `CCCC1CCCC(=O)O1` (stereo not drawn), the “activity change, negative = cytotoxicity” value is -17.9% (inactive).

Regarding `CCCOC(C)=O`, the “activity change, negative = cytotoxicity” value was 8.66% (inactive).

As to `CCc1ccc2c(c1)C(=O)c1ccccc1C2=O`, the “activity change, negative = cytotoxicity” value was -0.571% (inactive).

Take `O=C(N[C@@H](Cc1ccccc1)[C@@H](O)C(=O)N1C[C@@H](O)[C@@H](O)C1)c1cc2cc(Cl)ccc2[nH]1`: the “activity change, negative = cytotoxicity” value is -26.8% (inactive).

In the case of `C/C=C1\[C@H]2C=C(C)C[C@]1(N)c1ccc(=O)[nH]c1C2`, the “activity change, negative = cytotoxicity” value was 6.86% [at 35.3 µM] (inactive).

On to `O=C(Nc1ccc2c(c1)Cc1ccccc1-2)C(F)(F)F`, for which the “activity change, negative = cytotoxicity” value is 4.62% (inactive).

For the compound `O=C1C=CCCC1`, the “activity change, negative = cytotoxicity” value is 13.3% (inactive).

`CCCc1nc(C)c2c(=O)[nH]c(-c3cc(S(=O)(=O)N4CCN(CC)CC4)ccc3OCC)nn12`: the “activity change, negative = cytotoxicity” value is -2.61% [at 35.3 µM] (inactive).

In the case of `CS(C)=O`, the “activity change, negative = cytotoxicity” value was -8.4% (inactive).

In the case of `CCOC(OCC)OCC`, the “activity change, negative = cytotoxicity” value is -1.63% (inactive).

Regarding `CCCN(C1CCN(C(=O)C2CCNCC2)CC1)[C@@H]1CCc2ccc(OC)cc2C1`, the “activity change, negative = cytotoxicity” value is -25% (inactive).

As to `Cc1c(Cl)cccc1[N+](=O)[O-]`, the “activity change, negative = cytotoxicity” value was 1.4% (inactive).

Regarding `CC(C)=CCCC(C)C=O` (stereo not drawn), the “activity change, negative = cytotoxicity” value is 24.5% (inactive).

`CCN(CC)CC(=O)OCC(=O)[C@@]1(O)CC[C@H]2[C@@H]3CCC4=CC(=O)CC[C@]4(C)[C@H]3[C@@H](O)C[C@@]21C`: the “activity change, negative = cytotoxicity” value is 2.45% [at 35.3 µM] (inactive).

With `CC(CN=Cc1ccccc1O)N=Cc1ccccc1O` (stereo not drawn), the “activity change, negative = cytotoxicity” value is -7.27% (inactive).

As for `CCC1=C(C)CN(C(=O)NCCc2ccc(S(=O)(=O)NC(=O)NC3CCC(C)CC3)cc2)C1=O` (stereo not drawn), the “activity change, negative = cytotoxicity” value is -0.286% [at 35.3 µM] (inactive).

With `O=C(O)c1cc(C(=O)O)cc([N+](=O)[O-])c1`, the “activity change, negative = cytotoxicity” value was 6.07% (inactive).

The nature of another test: qHTS assay to identify small molecule antagonists of the retinoid acid receptor (RAR) signaling pathway - cell viability counter screen (AID 1159551). Further: nearly all actives have a fitted effect of over 35% in size. As to conditions: C3RL4 cells viability, ATP luminescence (CellTiter-Glo), 6 h; series mostly up to 92.4 µM; activity change, negative = cytotoxicity: at the top concentration. Put shortly:
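Cells (C3RL4) are plated, incubated overnight, dosed with compound in DMSO, then given retinol at 1 uM final. After 6 h at 37 C, CellTiter-Glo is added and luminescence read following 30 min at room temperature.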
A general note: qHTS replaces the single test concentration by a dilution series.
`Oc1ccc(Oc2ccccc2)cc1`: the “activity change, negative = cytotoxicity” value is 2.38% (inactive).

In the case of `CCCCCCCCCCCCCCCCCCCl`, the activity change, negative = cytotoxicity is -1.45% [at 8.39 µM] (inactive).

In the case of `CC(=O)Oc1cccc2c1C(=O)c1c(OC(C)=O)cc(C(=O)O)cc1C2=O`, the “activity change, negative = cytotoxicity” value is -1.55% [at 42.5 µM] (inactive).

On to `O=[N+]([O-])c1cccc(I)c1`, for which the “activity change, negative = cytotoxicity” value was 4.41% (inactive).

With `CCCc1ccc(OC)cc1`, the “activity change, negative = cytotoxicity” value is 4.53% (inactive).

For the compound `O=C1c2ccccc2C(=O)c2c1ccc(O)c2O`, the “activity change, negative = cytotoxicity” value was -6.63% [at 42.5 µM] (inactive).

On to `CCC(C)C1N=C(C)C(C)S1` (stereo not drawn), for which the “activity change, negative = cytotoxicity” value is 1.99% (inactive).

On to `C/C(=C(\CCO)SS/C(CCO)=C(\C)N(C=O)Cc1cnc(C)nc1N)N(C=O)Cc1cnc(C)nc1N`, for which the “activity change, negative = cytotoxicity” value is 1.24% [at 42.5 µM] (inactive).

On to `CC(C)(Cc1c[nH]c2ccccc12)NCC(O)COc1ccccc1C#N` (stereo not drawn), for which the “activity change, negative = cytotoxicity” value was 0.141% [at 42.5 µM] (inactive).

Consider `Clc1ccccc1-c1nc(-c2ccncc2)no1`, for which the “activity change, negative = cytotoxicity” value was -2.83% [at 42.5 µM] (inactive).

For `CCCCCCCCS`, the “activity change, negative = cytotoxicity” value is -0.975% (inactive).

For the compound `CC(C)NC(=O)c1ccccc1N`, the “activity change, negative = cytotoxicity” value was 4.28% (inactive).

Regarding `O=[N+]([O-])c1ccccc1CCO`, the “activity change, negative = cytotoxicity” value was 2.42% (inactive).

Take `Cc1c(N=C=O)cccc1N=C=O`: the “activity change, negative = cytotoxicity” value was 2.13% (inactive).

Regarding `CC(C)(C)N`, the “activity change, negative = cytotoxicity” value was 2% (inactive).

In the case of `O=C(c1ccc(Cl)cc1)c1ccc(Cl)cc1`, the “activity change, negative = cytotoxicity” value was -0.243% (inactive).

On to `CC(C(=O)O)c1ccc(/C=C2\CCCCC2=O)cc1` (stereo not drawn), for which the “activity change, negative = cytotoxicity” value was 3.71% [at 42.5 µM] (inactive).

For `CCC(C)CCCC(C)(C)O` (stereo not drawn), the “activity change, negative = cytotoxicity” value was 2.31% (inactive).

In the case of `COc1ccc(/C=C/S(=O)(=O)NC(=O)c2ccc(C)cc2Cl)cc1`, the “activity change, negative = cytotoxicity” value was -0.512% (inactive).

As to `Nc1ncnc2c1ncn2[C@@H]1O[C@H](CO)[C@@H](O)[C@H]1O`, the “activity change, negative = cytotoxicity” value is 5.49% [at 42.5 µM] (inactive).

Consider `CCC(C(=O)O)c1ccc(N2Cc3ccccc3C2=O)cc1` (stereo not drawn), for which the “activity change, negative = cytotoxicity” value is -2.74% [at 42.5 µM] (inactive).

As to `CCCC(=O)OCc1ccccc1`, the “activity change, negative = cytotoxicity” value is 6.22% (inactive).

Consider `CCCC1CCCC(=O)O1` (stereo not drawn), for which the “activity change, negative = cytotoxicity” value is 0.474% (inactive).

With `CCCOC(C)=O`, the “activity change, negative = cytotoxicity” value was 0.656% (inactive).

With `CCc1ccc2c(c1)C(=O)c1ccccc1C2=O`, the “activity change, negative = cytotoxicity” value was -6.53% (inactive).

Take `O=C(N[C@@H](Cc1ccccc1)[C@@H](O)C(=O)N1C[C@@H](O)[C@@H](O)C1)c1cc2cc(Cl)ccc2[nH]1`: the “activity change, negative = cytotoxicity” value is -1.7% (inactive).

As to `C/C=C1\[C@H]2C=C(C)C[C@]1(N)c1ccc(=O)[nH]c1C2`, the “activity change, negative = cytotoxicity” value is 0.902% [at 42.5 µM] (inactive).

Consider `O=C(Nc1ccc2c(c1)Cc1ccccc1-2)C(F)(F)F`, for which the “activity change, negative = cytotoxicity” value was -0.82% (inactive).

As for `O=C1C=CCCC1`, the “activity change, negative = cytotoxicity” value is 4.46% (inactive).

With `CCCc1nc(C)c2c(=O)[nH]c(-c3cc(S(=O)(=O)N4CCN(CC)CC4)ccc3OCC)nn12`, the “activity change, negative = cytotoxicity” value was 1.14% [at 42.5 µM] (inactive).

For `CS(C)=O`, the “activity change, negative = cytotoxicity” value was 1.27% (inactive).

With `CCOC(OCC)OCC`, the “activity change, negative = cytotoxicity” value is 0.23% (inactive).

`CCCN(C1CCN(C(=O)C2CCNCC2)CC1)[C@@H]1CCc2ccc(OC)cc2C1`: the “activity change, negative = cytotoxicity” value is 0.0327% (inactive).

Consider `Cc1c(Cl)cccc1[N+](=O)[O-]`, for which the “activity change, negative = cytotoxicity” value is 6.09% (inactive).

With `CC(C)=CCCC(C)C=O` (stereo not drawn), the “activity change, negative = cytotoxicity” value is -0.33% (inactive).

On to `CCN(CC)CC(=O)OCC(=O)[C@@]1(O)CC[C@H]2[C@@H]3CCC4=CC(=O)CC[C@]4(C)[C@H]3[C@@H](O)C[C@@]21C`, for which the “activity change, negative = cytotoxicity” value is 3.82% [at 42.5 µM] (inactive).

Turning to `CC(CN=Cc1ccccc1O)N=Cc1ccccc1O` (stereo not drawn), the “activity change, negative = cytotoxicity” value is -0.126% (inactive).

As for `CCC1=C(C)CN(C(=O)NCCc2ccc(S(=O)(=O)NC(=O)NC3CCC(C)CC3)cc2)C1=O` (stereo not drawn), the “activity change, negative = cytotoxicity” value is 2.72% [at 42.5 µM] (inactive).

On to `O=C(O)c1cc(C(=O)O)cc([N+](=O)[O-])c1`, for which the “activity change, negative = cytotoxicity” value is 0.0245% (inactive).
